Screens: PubChem, National Center for Advancing Translational Sciences (NCATS)
Pf growth 96h: Primary qHTS for delayed death inhibitors of the malarial parasite plastid, 96 hour incubation | P. falciparum luciferase reporter growth, 96 h | Potency, µM (top dose mostly 28.7 µM), for the others: top-dose activity change, negative = inhibition, most hits filed as inhibitors | actives 6.9% (n = 320,000); note: % is set by controls: 0 for no effect and ±100 for the full control effect
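Parasite growth measured via integrated firefly luciferase reporter in P. falciparum. Infected erythrocytes at 2% hematocrit, 0.05% parasitemia final were treated 96 hours at 37 C under 5% CO2, and luminescence was read.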
NS1 inh: qHTS Assay for Inhibitors of Influenza NS1 Protein Function; Potency, µM (titrated, usually from 46.1 µM), for the others: at the highest dose activity, positive = more growth; actives 0.4% (n = 270,000); calls by dose curve; note: actives are rising curves; nearly all actives have a fitted effect of over 50% in size
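Read-out: OD600 growth recovery of NS1-expressing budding yeast. Cells grown overnight at 30C in -URA glucose medium, washed, resuspended and diluted 1:100 in 2% galactose assay medium, pH 6.0. Same strain lacking NS1 served as positive control.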
SARS PLP yeast: qHTS of Yeast-based Assay for SARS-CoV PLP; Potency, µM (series often up to 32.9 µM), inactives show at the highest dose activity, positive = growth rescue, actives largely listed as activators; actives 0.19% (n = 330,000); S. cerevisiae expressing SARS-CoV PLpro, growth rescue; calls by dose curve; note: 0% is about no effect; nearly all actives have a fitted effect of over 55% in size
Pf growth 48h: Primary qHTS for delayed death inhibitors of the malarial parasite plastid, 48 hour incubation. actives 5.9% (n = 310,000). Potency, µM (doses to about 28.7 µM), without a hit: top-dose activity change, negative = inhibition, actives largely listed as inhibitors. AID 504832, 2011. P. falciparum luciferase growth in erythrocytes, 48 h; note: % is set by controls: 0 for no effect and ±100 for the full control effect
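Luminescence readout; reporter = integrated firefly luciferase in P. falciparum. RBC culture at 2% hematocrit, 0.1% parasitemia final, 37 C/5% CO2; decreased signal taken as growth inhibition.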
Starred values were filed as active, the others as inactive; [ ] = another dose, or the depositor's remark. Only some compounds are listed: those with a hit (about 10% of all), similar ones and a draw of the others. Unless noted, calls come from the whole dose curve; as a rule, active = well fitted inhibition curve with a large enough effect; inconclusive = small, poorly fitted or top-dose-only effect, or another doubt; inactive = no such curve, though single readings can be large or run the other way. Potency is the fitted concentration of half-maximal effect.

Screening OC(Cn1ccnc1)c1ccc(Cl)cc1Cl (configuration not stated) returned Pf growth 96h 9.3µM*, NS1 inh -44%, SARS PLP yeast -21% and Pf growth 48h 10µM*.
`Cc1cc(C)c(C)c(S(=O)(=O)N2CCN(C(=O)C3CSC4(C)CCC(=O)N34)CC2)c1C` (configuration not stated) gave Pf growth 96h inconclusive, SARS PLP yeast 1% and Pf growth 48h 10µM*.
For O=Cc1c[nH]c2cccc(OCc3ccccc3)c12 the results were Pf growth 96h inconclusive, SARS PLP yeast -8% and Pf growth 48h inconclusive.
Screening O=C(CCl)c1ccc(Oc2ccc(C(=O)CCl)cc2)cc1 returned Pf growth 96h -8% and Pf growth 48h inconclusive.
For CCOc1ccc2nc(Cl)c(CN(C(=O)c3cnccn3)C3CCCC3)cc2c1 the results were Pf growth 96h 14%, SARS PLP yeast -2% and Pf growth 48h inconclusive.
`O=C(CC1CCCCC1)NCc1ccc(Cl)cc1` gave Pf growth 96h inconclusive, NS1 inh 7%, SARS PLP yeast 2% and Pf growth 48h 48%.
`O=C(CSc1nc2ccccc2s1)N1c2ccccc2Sc2ccc(Cl)cc21` gave Pf growth 96h 5.9µM*, NS1 inh 25%, SARS PLP yeast -2% and Pf growth 48h inconclusive.
S=c1sc2c(N3CCOCC3)ncnc2n1-c1ccccc1 was read as Pf growth 96h 15µM*, NS1 inh 8% and SARS PLP yeast 16%.
`COc1cccc2sc(Nc3nnc(-c4ccc(F)cc4)o3)nc12` gave Pf growth 96h 1.9µM*, NS1 inh -31%, SARS PLP yeast -11% and Pf growth 48h 12µM*.
Screening Cc1nc(Nc2ccc(Cl)cc2Cl)sc1C(=O)Nc1ccccc1 returned Pf growth 96h 12µM*, NS1 inh 5%, SARS PLP yeast -60% and Pf growth 48h inconclusive.
`Cc1ccc([N+](=O)[O-])c(OCC(=O)OCC(=O)c2ccccc2)c1` gave Pf growth 96h 0.93µM*, NS1 inh -10%, SARS PLP yeast -22% and Pf growth 48h 11%.
For O=C(N=C1SC2CS(=O)(=O)CC2N1CCc1ccccc1)C1CCCCC1 (configuration not stated) the results were Pf growth 96h -1%, NS1 inh -5%, SARS PLP yeast 2% and Pf growth 48h -4%.
CCCNC(=S)N1CCC(NC(=O)c2ccc(C)cc2)CC1 was read as Pf growth 96h 40%, NS1 inh 11%, SARS PLP yeast 1% and Pf growth 48h inconclusive.
CCOc1ccccc1NC(=O)c1cnc2n(c1=O)CCS2 was read as Pf growth 96h inconclusive, NS1 inh -14%, SARS PLP yeast 1% and Pf growth 48h 7%.
`COc1cccc(NC(=S)N(CCCN2CCOCC2)C(C)c2cc3cccc(OC)c3o2)c1` (configuration not stated) gave Pf growth 96h 2.1µM*, SARS PLP yeast -5% and Pf growth 48h inconclusive.
CC[N+](CC)(CC)CCCCOc1ccc2c(c1)C(=O)c1cc(OCCCC[N+](CC)(CC)CC)ccc1-2 was read as Pf growth 96h inconclusive, NS1 inh -2%, SARS PLP yeast -1% and Pf growth 48h 0.066µM*.
Screening CC[N+]12CCC(CC1)C(C(O)(c1ccccc1)c1ccccc1)C2 (configuration not stated) returned Pf growth 96h inconclusive, NS1 inh -5%, SARS PLP yeast 0% and Pf growth 48h inconclusive.
COC(=O)C1=C(c2ccc(F)cc2F)C[C@@H]2CC[C@H]1N2C(=O)N1CCCC1 was read as Pf growth 96h 3%, SARS PLP yeast 0% and Pf growth 48h inconclusive.
Screening CCOC(=O)c1c(C)nc2c(c(SC)nn2-c2ccccc2)c1N returned Pf growth 96h inconclusive, NS1 inh 0%, SARS PLP yeast -4% and Pf growth 48h inconclusive.
`CCOC(=O)c1c(C)[n+](-c2ccc(C)cc2)c(CC)c2cc(OC)c(OC)cc12` gave Pf growth 96h 0.74µM*, NS1 inh 4%, SARS PLP yeast 0% and Pf growth 48h 0.83µM*.
O=C(Nc1nnc(CCS(=O)(=O)c2ccc3ccccc3c2)s1)c1cccs1 was read as Pf growth 96h 17%, NS1 inh 11%, SARS PLP yeast 10% and Pf growth 48h 15%.
Screening Cc1ccc2nc(-c3ccc(NC(=O)c4ccco4)cc3)[nH]c2c1 returned NS1 inh -12%, SARS PLP yeast -5% and Pf growth 48h inconclusive.
For NC(=O)CCCn1c(C(=O)c2cc(Cl)c(N)c(Cl)c2)c2ccc(C(F)(F)F)cc2[n+]1[O-] the results were Pf growth 96h 4.7µM*, SARS PLP yeast 6% and Pf growth 48h 5.9µM*.
Screening O=C(Nc1ccc(OC(F)F)c(Cl)c1)Nc1ccc2c(c1)OCO2 returned NS1 inh -5%, SARS PLP yeast -11% and Pf growth 48h inconclusive.
For COc1ccccc1/C=C1\SC(=O)N(CCC(=O)N2CCCCC2CCO)C1=O (configuration not stated) the results were Pf growth 96h 9.3µM*, NS1 inh 6%, SARS PLP yeast -1% and Pf growth 48h inconclusive.
For CC(=O)NC[C@@H]1CN(c2ccc(N3CCOCC3)c(F)c2)C(=O)O1 the results were Pf growth 96h 15µM* and Pf growth 48h -1%.
For COc1cc2ncnc(Nc3cccc(Cl)c3)c2cc1OC the results were NS1 inh -25% and SARS PLP yeast -2%.
CCN(CC)C(=O)/C=C/c1ccc(OC)c(S(=O)(=O)N2CCCCC2)c1 was read as Pf growth 96h 10%, SARS PLP yeast -4% and Pf growth 48h -24%.
O=C(Nc1cccc(-c2nc3ccccc3[nH]2)c1)c1ccco1 was read as Pf growth 96h 15µM*, NS1 inh -110%, SARS PLP yeast -5% and Pf growth 48h inconclusive.
CN1C(=O)/C(=C/c2cccc(Cl)c2)Sc2ccc(C(=O)NCc3cccnc3)cc21 was read as Pf growth 96h inconclusive, SARS PLP yeast -10% and Pf growth 48h 9.3µM*.
`CC(C)c1ccccc1NC(=S)NN(Cc1ccccc1)c1ccccc1` gave Pf growth 96h 12µM*, NS1 inh -8%, SARS PLP yeast -5% and Pf growth 48h inconclusive.
COc1ccc(/C=N/OCC(=O)NC(c2ccccc2)c2ccccc2)cc1OC was read as Pf growth 96h 8.3µM*, NS1 inh 16%, SARS PLP yeast 16% and Pf growth 48h 9.3µM*.
O=C(c1ccc2c(c1)C(=O)N(CCCO)C2=O)c1ccc2c(c1)C(=O)N(CCCO)C2=O was read as NS1 inh 0%, SARS PLP yeast 0% and Pf growth 48h -13%.
